Only some compounds are listed: those with a hit (about 2.9% of all), similar ones and a draw of the others.
ADAM10 inh: ADAM10 inhibition, QFRET primary screen; recombinant ADAM10, EDANS/DABCYL FRET peptide cleavage, 3 h; inhibition, % at 7 µM; 0.62% of 370,000 active;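 active = inhibition above a per-campaign cutoff equal to the mean of compounds falling between control-based bounds plus 3 SD, cut at about 20% in these data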;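 also: 0% = DMSO wells while the 100% control is not disclosed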
KLK7 zymogen act: activators of human kallikrein-7 zymogen | P49862 | purified proKLK7, EDANS-DABCYL substrate fluorescence; 100% is mature enzyme control, 0% vehicle | activation, % at 7 µM | 0.9% of 370,000 active;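 active = activation above the mean of all tested compounds plus 3 SD, computed per campaign excluding outliers beyond control limits, cut at about 13% in these data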
PLCb3 inh: PLC-beta3 (human) inhibition, primary screen; inhibition, % at 12.2 µM; Q01970; Purified PLC-beta3, fluorogenic substrate, fluorescence; 0.18% of 370,000 active; in the data active = inhibition above about 11%;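 also: 0% = median of compound wells on plate and 100% = full blocker control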
PLCg1 inh: blocks human PLC-gamma1 enzyme activity. purified PLC-gamma1, fluorogenic substrate, fluorescence. inhibition, % at 12.2 µM. 0.84% of 370,000 active. AID 720700; in the data active = inhibition above about 9.5%
ADAM17 inh: inhibitors of human ADAM17. 0.83% of 370,000 active. P78536. AID 720648. inhibition, % at 6.95 µM. recombinant ADAM17, EDANS/DABCYL FRET peptide cleavage;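 active = inhibition above the mean of compounds lying between control limits plus 3 SD, set per campaign, cut at about 8.5% in these data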;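 also: 0% = DMSO-only wells as the low control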
Target sequence (P78536 215-824 limits assumed): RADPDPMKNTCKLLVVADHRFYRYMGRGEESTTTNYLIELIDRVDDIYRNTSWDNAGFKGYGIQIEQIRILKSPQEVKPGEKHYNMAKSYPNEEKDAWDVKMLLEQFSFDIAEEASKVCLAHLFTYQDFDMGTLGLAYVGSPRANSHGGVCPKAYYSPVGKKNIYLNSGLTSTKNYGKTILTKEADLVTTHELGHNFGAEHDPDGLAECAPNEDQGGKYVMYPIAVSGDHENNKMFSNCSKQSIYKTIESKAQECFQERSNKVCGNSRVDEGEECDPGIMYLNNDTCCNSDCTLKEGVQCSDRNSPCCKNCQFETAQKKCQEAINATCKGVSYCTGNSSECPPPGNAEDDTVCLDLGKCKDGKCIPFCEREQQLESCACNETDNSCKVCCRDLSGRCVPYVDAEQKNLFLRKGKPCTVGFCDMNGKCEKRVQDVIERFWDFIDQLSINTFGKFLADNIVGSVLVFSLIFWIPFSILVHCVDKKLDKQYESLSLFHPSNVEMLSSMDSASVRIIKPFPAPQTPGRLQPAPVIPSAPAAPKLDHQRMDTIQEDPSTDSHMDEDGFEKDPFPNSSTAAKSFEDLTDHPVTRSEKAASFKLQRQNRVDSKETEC
proKLK7 act conf: proKLK7 activation, confirmation | shares compounds with KLK7 zymogen act | purified proKLK7, EDANS-DABCYL substrate fluorescence; scaled: vehicle 0, mature enzyme 100 | activation, % at 7 µM | 68% of 3,200 active | AID 686949;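 active = activation, as change over the incubation, above the mean of all tested compounds plus 3 SD, cut at about 13% in these data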
EDANS interfere: fluorescence interference counter-screen for KLK7 activators. shares compounds with KLK7 zymogen act. EDANS-DABCYL substrate fluorescence interference, no enzyme, 4 h; solvent 0%, active enzyme control 100%. activation, % at 7 µM. 80% of 3,200 active. AID 686952;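 active = activation above the all-compound mean plus 3 SD, ignoring values outside control-based bounds, cut at about 4.8% in these data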;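 also: value is the 4 h activation minus the activation read at time zero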
The depositor's hits bear a star; i = inactive; nt = not tested or not shown.

SMILES	ADAM10 inh	KLK7 zymogen act	PLCb3 inh	PLCg1 inh	ADAM17 inh	proKLK7 act conf	EDANS interfere
COc1ccccc1C(=O)OCC(=O)NC(C)CCc1ccccc1 (stereo not drawn)	13.1	0.4	6.2	4.2	0.1	nt	nt
CC1CC(C)CN(c2ccc(-n3cnnn3)cc2[N+](=O)[O-])C1 (stereo not drawn)	1.9	0.3	1.6	1.7	1.9	nt	nt
Cc1cccn2c(=O)c(/C=C(\C#N)C(N)=O)c(Oc3ccccc3)nc12	-117.5	15.3*	-89.8	-59.7	-39.6	-8.5	-8.6
CN(C)CCNc1oc(/C=C/c2ccccc2)nc1C#N	i	97.8*	i	i	i	66.4*	69.5*
O=C(O)CCC(=O)N1CCN(c2nc(-c3ccccc3)c3ccccc3n2)CC1	-442.6	31.7*	i	-420.7	-182.7	7.5	8.6*
COC(=O)c1ccc(C(=O)Nc2ccc3nc(-c4cccnc4)[nH]c3c2)cc1	-5.8	20.4*	-22.9	-16.4	-2.1	-13.5	-13.1
CCOC(=O)Cn1cc(CN2CCS(=O)(=O)N(Cc3ccc(Cl)cc3)C(C(=O)OC)C2)nn1 (stereo not drawn)	-6.8	0.6	-1.1	1.8	-2.8	nt	nt
Cc1ccnc(NC(=S)NC(=O)c2cncc(Br)c2)c1	-18.1	12.9*	1.4	5.2	-2.9	14.4*	14.7*
C=CCn1c(N)c(C(=O)OC(C)CC)c2nc3ccccc3nc21 (stereo not drawn)	i	68.7*	i	i	i	-33.0	-19.4
Nc1c(C(=O)NCCN2CCOCC2)c2nc3ccccc3nc2n1-c1ccc2c(c1)OCO2	-34.1	0.2	-119.1	-71.8	-9.8	nt	nt
O=C(OC12CCCN(C1)/C(=C/c1cccc(Cl)c1)C2)c1cccc(F)c1 (stereo not drawn)	3.6	0.5	-1.2	2.2	2.5	nt	nt
O=C(NCCCCCCCN1CCCCCCC1)C(C1CCCCC1)C1CCCCC1	-3.8	-0.2	3.8	2.9	-1.8	nt	nt
CN1CCCC(CC2Oc3ccccc3Sc3ccccc32)C1 (stereo not drawn)	-5.3	0.2	3.0	-0.8	1.1	nt	nt
CCc1cc2c(nc1CC)CCCN2CCOC	-357.9	28.6*	-398.2	-304.7	-100.0	-9.7	-9.5
COC(=O)C1C(O)=C(C=NCc2ccccc2)C(=O)CC1(C)C (stereo not drawn)	5.8	0.1	0.0	1.1	-1.8	nt	nt
Cc1ccc(-n2ncc(C(=O)Nc3cc(Cl)ccc3Cl)c2C2CCNCC2)cc1	-3.6	-0.1	-1.6	-0.6	-3.5	nt	nt
O=c1cc(C(F)(F)F)c2sc(N3CCCCC3)nc2[nH]1	i	37.9*	-203.2	-173.1	-370.3	2.1	10.5*
CC(=O)N1CCC(C(=O)N2c3ccccc3N=C(c3ccc(C(F)(F)F)cc3)C2C(=O)NC(C)(C)C)CC1 (stereo not drawn)	-57.2	31.5*	i	-338.4	-15.2	-64.6	-66.4
Cc1ccc2cc3cc(C(=O)NCCCN4CC(C)CC(C)C4)oc3nc2c1 (stereo not drawn)	i	30.2*	-299.5	-224.7	-353.8	4.3	-1.2
Cc1cc(C)n2cc(CSc3ncn[nH]3)nc2n1	i	27.7*	-198.7	-151.5	-167.3	8.0	6.8*
COc1ccc(CNC(=O)COC(=O)c2cc(C)nc3ccccc23)cc1	-29.6	-0.2	-5.5	-6.2	-5.1	nt	nt
O=C(Nc1cccc([N+](=O)[O-])c1)c1ccc2c(c1)C(=O)N(c1ccccn1)C2=O	-5.8	-0.5	-6.0	0.3	-0.3	nt	nt
CCOc1ccc(-c2cc(C(=O)NCCCN3CCCC3)c3ccccc3n2)cc1	-375.3	24.4*	i	i	-135.6	-0.7	-5.2
COc1ccc(-c2cc3ccc(OC(C)C(=O)O)cc3oc2=O)cc1 (stereo not drawn)	i	70.2*	i	i	i	70.1*	67.8*
Cc1cccn2c(=O)c3cc(C(=O)NCc4cccnc4)c(=N)n(CC4CCCO4)c3nc12 (stereo not drawn)	i	111.2*	i	i	i	9.9	33.5*
SMILES	ADAM10 inh	KLK7 zymogen act	PLCb3 inh	PLCg1 inh	ADAM17 inh	proKLK7 act conf	EDANS interfere
c1cnc2nc(CSc3ncn[nH]3)cn2c1	i	48.2*	-367.7	-330.9	-261.3	8.4	11.0*
COc1ccc(/C(C)=N/NC(=O)Cc2cc(=O)[nH][nH]2)cc1OC	-0.3	-0.3	1.6	0.6	0.5	nt	nt
COc1ccc(C2C(C#N)=C(C)NC3=C2C(=O)CC(C)(C)C3)cc1 (stereo not drawn)	i	20.6*	i	i	-329.0	60.7*	66.1*
COc1ccc(-c2cc(C(=O)N(C)CC(=O)Nc3ccccc3C(F)(F)F)c3ccccc3n2)cc1OC	-78.2	13.6*	-278.9	-220.5	-17.6	1.7	9.0*
CCc1ccc(-c2cc(C(=O)O)c3ccccc3n2)s1	i	66.0*	i	i	i	60.4*	60.0*
CC1CCC(NC(=O)COC(=O)CNC(=O)c2ccc3ccccc3c2)CC1 (stereo not drawn)	-22.3	-0.6	-7.3	4.9	-0.9	nt	nt
CC(=O)Oc1ccc2c3c(c(=O)oc2c1)CCCC3	i	494.6*	i	i	i	687.9*	685.4*
O=C(Nc1ccc(-c2nc3ccccc3[nH]2)cc1)c1cccc(N2C(=O)CCC2=O)c1	i	127.0*	-159.5	-91.8	-203.2	167.4*	170.8*
Cc1ccccc1CN1CCCCC(NC(=O)Nc2ccccc2-c2ccccc2)C1=O (stereo not drawn)	9.1	0.4	-0.9	1.4	0.2	nt	nt
Nc1ccc2c(C(F)(F)F)cc(=O)oc2c1	i	36.1*	i	i	i	87.9*	85.7*
CCNC(=S)Nc1ccc(Cc2nc3ccccc3[nH]2)cc1	-4.9	0.5	-1.3	-0.2	-2.2	nt	nt
Cc1[nH][nH]c(=O)c1C=NCc1cccs1	-4.6	0.3	0.7	3.1	-2.9	nt	nt
CCOC(=O)N1CCN(C(=O)c2cnn3c(C(F)F)cc(-c4ccc(C)cc4)nc23)CC1	-8.7	-1.0	-35.8	-24.9	1.9	nt	nt
c1ccc(-c2nc3nc4ccccc4nc3n2CC2CCCO2)cc1 (stereo not drawn)	i	17.6*	-278.1	-212.9	-491.2	5.3	7.8*
CC[C@@H](C)[C@H](NC(=O)Cc1c(C)c2c(cc(C)c3c(C)c(C)oc32)oc1=O)C(=O)O	-448.0	9.2	i	i	-115.3	nt	nt
CC[C@@H](C)[C@H](NC(=O)CNC(=O)Cc1c(C)c2c(cc(C)c3c(C)coc32)oc1=O)C(=O)O	i	24.4*	i	i	-315.8	-39.2	-43.8

Bioassay records deposited in PubChem BioAssay by The Scripps Research Institute Molecular Screening Center.
